Screening results from PubChem BioAssay.
Shown are actives, neighbours in structure and some others; about 1.8% of the full set was active somewhere.
KAT2A inh: blocks human GCN5L2 histone acetyltransferase; Q92830; GCN5L2 HAT assay, ThioGlo1 CoA-SH fluorescence; Potency, µM (highest dose often 58.9 µM), without a hit: at the top dose activity change, negative = inhibition, actives largely listed as inhibitors; 390,000 compounds, 0.21% hits; AID 504327
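Enzyme at 20nM final was mixed with library compounds for 15 min at room temperature. Peptide H3(1-25) at 75uM, acetyl-CoA at 70uM and ThioGlo1 at 50uM were then added. Plates were read immediately and after 20 min (Ex340nm/Em540nm).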
TrxR1 inh: inhibitors of rat thioredoxin reductase 1. O89049. recombinant rTrxR1, NADPH fluorescence consumption, selenite substrate. Potency, µM (titrated, usually from 114 µM), for the others: at the top dose activity change, negative = inhibition, actives largely listed as inhibitors. 390,000 compounds, 1% hits; also: nearly all actives have a fitted effect of over 65% in size
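Rat TrxR1 (90 nM in the dispensed reagent) was pre-reduced with 400 uM NADPH for 5 min at room temperature, then incubated with compound for 15 min. After 400 uM selenite was added, NADPH fluorescence (Ex 340/Em 450 nm) was followed for 8 min.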
VDR inhibitor: blocks the human vitamin D receptor | P11473 | VDR-SRC2-3 peptide fluorescence polarization, 2 h | Potency, µM, for inactives: max response, negative = inhibition, hits mostly inhibitors | 400,000 compounds, 0.93% hits
Target sequence (P11473 whole entry, looked up): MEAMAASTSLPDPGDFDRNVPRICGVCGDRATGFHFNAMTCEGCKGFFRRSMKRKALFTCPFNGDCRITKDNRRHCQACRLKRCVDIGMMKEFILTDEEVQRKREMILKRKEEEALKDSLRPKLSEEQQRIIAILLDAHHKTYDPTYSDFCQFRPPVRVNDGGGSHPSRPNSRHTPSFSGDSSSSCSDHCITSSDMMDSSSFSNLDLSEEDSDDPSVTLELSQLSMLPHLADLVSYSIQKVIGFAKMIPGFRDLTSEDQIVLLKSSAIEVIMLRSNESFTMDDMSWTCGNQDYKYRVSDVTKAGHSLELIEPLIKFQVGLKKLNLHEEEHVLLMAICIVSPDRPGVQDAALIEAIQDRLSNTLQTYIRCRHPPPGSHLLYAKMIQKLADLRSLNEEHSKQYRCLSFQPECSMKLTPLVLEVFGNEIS
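Fluorescence polarization assay measuring small-molecule disruption of VDR binding to the coregulator peptide SRC2-3. Compounds were pin-transferred (23 nl) into the reagent mix and incubated 2 h at room temperature before reading.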
TrxR1 substrate: substrates of rat thioredoxin reductase 1. 390,000 compounds, 0.01% hits. O89049. AID 588456. purified TrxR1 substrate turnover, NADPH consumption readout. Potency, µM (titrated, usually from 114 µM), without a hit: at the top dose activity change, negative = substrate turnover; also: nearly all actives have a fitted effect of over 50% in size
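Rat TrxR1, dispensed at 90 nM, was prereduced with 400 uM NADPH (final) for 5 min at ~22 deg C, then incubated with compound 15 min before 400 uM selenite. A first-read NADPH fluorescence drop versus no-compound background flagged substrates.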
Numbers without * were called inactive; ? = inconclusive; . = not tested or not shown; [ ] = dose if it differs, or a comment. Calls follow the shape of the dose curve; as a rule, active = well fitted curve in the direction sought with a large enough effect; inconclusive = small, poorly fitted or top-dose-only effect, or another doubt; inactive = no such curve, though single readings can be large; an effect the other way counts as inactive or inconclusive. % is scaled to controls: 0 for no effect and ±100 for the full control effect; potency is read from the fitted curve at half-maximal effect.

SMILES	KAT2A inh	TrxR1 inh	VDR inhibitor	TrxR1 substrate
Cc1cccc(NS(=O)(=O)c2ccc(Cl)c(C(=O)Nc3ccccc3C)c2)c1	-6%	14%	-8%	-1%
CCNc1ccc(Br)cc(C(=O)/C=C/c2ccc(Cl)cc2Cl)c1=O	-26%	8.9µM*	79µM*	0%
O=C(C=Cc1cccc(O)c1)c1ccccc1O	.	?	40µM*	-3%
CSc1nc(=S)c2[nH]c(=S)[nH]c2[nH]1	3.2µM*	-24%[57.1 µM]	?	4%[57.1 µM]
CCc1ccc(NC(=O)COC(=O)c2ccccc2OCC(=O)N(C)C)cc1	.	15%	.	2%
O=C(c1cccc(F)c1)N1CCC[C@@]2(CCN(c3cccc(-c4ccccc4)c3)C2)C1	-14%	.	45µM*	.
CC[C@@]1(c2ccccc2OC)C(=O)N(C(=O)OC)N1C(=O)OC	-7%	?	24%	6%[57.1 µM]
O=C(CSc1ncc(S(=O)(=O)c2ccc(Cl)cc2)c(=O)[nH]1)Nc1cccc(C(F)(F)F)c1	-7%	11%	?	-1%
O=C(CCl)Nc1cc(-c2ccccc2)nn1-c1ccccc1	-6%	22µM*	-12%	2%
CCOc1ccc(NC(=S)NC(=O)/C=C/c2ccco2)cc1	?	-8%[57.1 µM]	-3%	10%[57.1 µM]
CCOc1cc(-c2ccc(OC(=O)c3ccc(OC)cc3)c(OC)c2)cc(=O)c2c(C)oc(C)c12	-25%	35µM*	?	-3%
Cc1ccc(-c2nc(CS(=O)CC(=O)NC3CCC(C)CC3)c(C)o2)cc1 (configuration not stated)	-8%	16µM*	?	22%[57.1 µM]
COc1cc(C#Cc2c(-c3ccccc3)n(C)c3ccccc23)cc(OC)c1	2%	45µM*	-2%	36%
CCOc1ccc(/C=C2\SC(=S)NC2=O)cc1OC	-1%	-20%	-4%	-14%
COc1ccc(C(C)=O)cc1COc1ccccc1[N+](=O)[O-]	-6%	35µM*	1%	-11%
O=C(C[n+]1ccccc1)c1cccc([N+](=O)[O-])c1	.	-16%	.	1%
COC(=O)c1c(-c2cccs2)csc1NC(=O)COc1ccc(C)cc1	-20%	6%	13%	-7%
CC1=C(SCc2ccccc2)C(=O)c2ccccc2C1=O	.	-43%[57.1 µM]	14µM*	-5%[2.29 µM]
Cc1ccc(C(C2C(=O)CC(C)(C)CC2=O)C2C(=O)CC(C)(C)CC2=O)s1	-4%	40µM*	40µM*	-13%
Cc1ccc(-c2cc(C(=O)NCCN3CCOCC3)c3ccccc3n2)o1	13µM*	?	8%	72%
CN(C)c1ccc(/C=C/c2ccnc3ccc(I)cc23)cc1	.	-18%	.	-10%
O=C(Cn1c(=O)n(Cc2ccccc2)c(=O)c2oc3ccccc3c21)Nc1ccc(Cl)cc1	-7%	-1%	-1%	-9%
Cc1cc(C)c2nccc(/C=C/c3ccc(N(C)C)cc3)c2c1	.	11%	.	0%
Cc1ccccc1CS(=O)(=O)Cc1ccc(C(=O)NCc2ccccn2)o1	0%	50µM*	9%	-3%
COc1ccc(N(C(=O)CCl)C(C(=O)NCCc2ccccc2)c2cccs2)cc1 (configuration not stated)	3%	11µM*	?	1%
SMILES	KAT2A inh	TrxR1 inh	VDR inhibitor	TrxR1 substrate
CCOc1cc(CNc2ccc(O)cc2)cc(Cl)c1OCc1ccccc1	-34%	-1%	-6%	-7%
Cc1cccc(NC(=O)CN2C(=O)N/C(=C/c3ccc(C)o3)C2=O)c1	-23%	40µM*	?	3%
O=C(Cc1ccccc1)Nc1sc2c(c1C(=O)Nc1ccccc1)CCCCC2	-1%	40µM*	?	-4%
COC/C=C/C1=CC2=CC(=O)C(C)(OC(=O)c3ccco3)C(=O)C2=CO1 (configuration not stated)	0%	.	?	.
Cn1c(=O)c2[nH]c(Br)nc2n(C)c1=O	-8%	.	2%	.
CN(C)c1ccc2c(O)cc(=O)n(C)c2c1	-13%	73%	32µM*	141%
CCCC(=O)C1=C(c2ccccc2)C(C#N)(C#N)C(C#N)=C1N	-8%	13µM*	?	-10%
O=C(Nc1ccc([N+](=O)[O-])cc1Cl)c1cc(Cl)cc(Cl)c1O	.	-3%	-12%	-20%
Cc1ccc(-c2nn3c(-c4ccccc4C)nnc3c3ccccc23)cc1	3%	30%	-12%	19%
CC(=O)Nc1ccc(S(=O)(=O)Oc2cccc(/C=C3\SC(N)=NC3=O)c2)cc1	2%	4%[57.1 µM]	35µM*	4%[57.1 µM]
O=C(O)CCc1ccc(-c2ccccc2)n1-c1cccc(C(=O)O)c1	11%	45µM*	3%	3%
CN(C)CCN(Cc1ccccc1)S(=O)(=O)c1ccc(-c2ccc(=O)[nH]n2)s1	2%	40µM*	-24%	11%
NC(=O)CN1CCCN(S(=O)(=O)c2ccc(Br)cc2)CC1	-6%	20µM*	-9%	16%
Cc1c(Cl)cccc1-n1ncc(C(=O)N2CCc3ccccc3C2)c1C1CCN(C(=O)OC(C)(C)C)CC1	-22%	15%	1%	2%
CCc1ccc(-c2nc(CS(=O)CC(=O)NCCCN3CCOCC3)c(C)o2)cc1 (configuration not stated)	-10%	20µM*	2%	10%
COc1ccc(N(Cc2ccccc2)C(=O)c2nc(S(C)(=O)=O)ncc2Cl)cc1	1%	1µM*	?	7%
COc1ccc(CN2CC[C@H]3C=CC[C@@H](C(=O)N4CCN(c5ccccc5)CC4)[C@H]3C2=O)cc1OC	.	-1%	.	2%
